Data reported in PubChem BioAssay (NCI).
The panel holds about 83,000 compounds, 20% with a hit somewhere; the sample as a whole holds those more often.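 Values shown are percent growth following 48 h exposure of cells in 96-well plates to a single concentration of compound; below 10 was considered active.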 A number with no mark means an inactive call. Activity calls are given as the source filed them.

How the values were obtained:
Assay in all cases: NCI-60 one-dose screen, 48 h (100 = growth as untreated, 0 = no growth, -100 = all killed)
Conditions in all cases: 10 µM
[1] = test system: HOP-92 NSCLC
[2] = test system: SK-MEL-2 melanoma
[3] = test system: CCRF-CEM leukemia
[4] = test system: IGROV1 ovarian
[5] = test system: MCF7 breast
[6] = test system: HCT-116 colon
[7] = test system: HCC-2998 colon
[8] = test system: KM12 colon
[9] = test system: COLO 205 colon
[10] = test system: RXF 393 renal
[11] = test system: SNB-75 CNS
[12] = test system: SK-MEL-5 melanoma
[13] = test system: UACC-62 melanoma
[14] = test system: SN12C renal
[15] = test system: OVCAR-4 ovarian
[16] = test system: SK-OV-3 ovarian
[17] = test system: T-47D breast
[18] = test system: NCI/ADR-RES ovarian

Row | SMILES | growth [1] [%] | growth [2] | growth [3] [%] | growth [4] [%] | growth [5] [%] | growth [6] [%] | growth [7] | growth [8] [%] | growth [9] | growth [10] | growth [11] [%] | growth [12] | growth [13] | growth [14] [%] | growth [15] [%] | growth [16] [%] | growth [17] [%] | growth [18] [%]
1 | COc1cccc(O)c1/C=C1\SCc2cc3c(OC)cccc3[o+]c21 | 154 | 110% | 101 | 104 | 90 | 107 | 114% | 110 | – | – | – | – | – | – | – | – | – | –
2 | COc1ccc(C(=O)COc2ccc(NC(=O)Nc3ccc(Cl)c(C(F)(F)F)c3)cc2)cc1 | – | -6.77% (active) | – | 49.9 | 17.1 | 25.9 | 1.03% (active) | 13.6 | 7.1% (active) | -52.1% (active) | 33 | -67.3% (active) | 7.25% (active) | 40.9 | 19 | 41.8 | 12.5 | –
3 | Cc1ccc2c(c1)C(=O)/C(=C/c1c[nH]c3ccccc13)S2 | – | – | 29.2 | – | 18.6 | 14.2 | 65.8% | 35.1 | – | -28.1% (active) | – | 59% | – | 51.2 | 40.9 | – | 33.5 | 71.6
